# Results: PubChem BioAssay (NCATS)
# Inconclusive results are not listed. Values without a mark were called inactive. The source made the active and inactive calls. Calls follow the shape of the dose curve; as a rule, active = well fitted curve in either direction with a large enough effect (not every such curve was filed as active); inconclusive = small, poorly fitted or top-dose-only effect, or another doubt; inactive = flat fitted curve, though single readings scatter.
# Target: Mitogen-activated protein kinase 10 (Mus musculus) (UniProt Q61831)
# Test: JNK3 AlphaScreen Assay (AID 530);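 also: kinase came from lysate of stimulated human HepG2 cells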
# Details: JNK3 lysate, c-Jun phosphorylation; series mostly up to 57.1 µM; activity change, negative = inhibition: at the top concentration
# Description: NIH Chemical Genomics Center [NCGC]
# NIH Molecular Libraries Screening Centers Network [MLSCN]
# The c-jun N-terminal kinase (JNK) family are serine/threonine protein kinases that phosphorylate c-jun, a component of the transcription factor […] (AP-1). JNK kinases are members of the mitogen-activated protein kinase family including the extracellular regulated kinases and p38 kinases. Three JNK genes (JNK 1, 2, and 3) have been identified in humans so far. JNK1 and JNK2 have a broad distribution and JNK3 is primarily found in neuronal tissues and cardiac myocytes.
# JNK3 has been under consideration as a target for the treatment of neurodegenerative disorders. […] JNK pathway is also involved in pathological process in a mouse model of Parkinson's disease (Xia et al., 2001).
# Given these potential tissue distributions and links to neuroprotection, JNK3 inhibitors should provide useful investigational tools to study the role of this kinase in several diseases including, arthritis, stroke, myocardial infarction, ischemic injury and Parkinson's disease.
# A homogeneous AlphaScreen is developed to measure the activity of JNK3. AlphaScreen is a two bead-based proximity-dependent chemical energy transfer luminescent assay platform. The phosphorylation of a biotinylated c-jun substrate by JNK3 can be detected with an antibody raised against phosphorylated c-jun. This process brings streptavidin donor beads and Protein-A acceptor beads to within a proximity range of <200 nm, and subsequently lead a chemical luminescent reaction upon exciting donor beads with 680 nm laser excitation light. Inhibition of JNK3 activity by small molecules and subsequent decrease in the antibody binding to biotinylated c-jun could attenuate or abolish this chemical luminescent reaction.
# Yang DD, Kuan CY, Whitmarsh AJ, Rincon M, Zheng TS, Davis RJ, Rakic P and Flavell RA (1997) Absence of excitotoxicity-induced apoptosis in the hippocampus of mice lacking the Jnk3 gene. Nature 389:865-870. [PMID: 9349820]
# Herdegen T, Claret FX, Kallunki T, Martin-Villalba A, Winter C, Hunter T, and Karin M (1998) Lasting N-terminal phosphorylation of c-Jun and activation of c-Jun N-terminal kinases after neuronal injury. J.Neurosci. 18:5124-5135. [PMID: 9651196]
# Xia XG, Harding T, Weller M, Bieneman A, Uney JB and Schulz JB (2001) Gene transfer of the JNK interacting protein-1 protects dopaminergic neurons in the MPTP model of Parkinson's disease. Proc.Natl.Acad.Sci.U.S.A. 98:10433-10438.
# NCGC Assay Protocol Summary:
# GST-cJun (1-79) (Stratagene, La Jolla CA, #205145) was biotnylated by PerkinElmer (PerkinElmer-BioSignalInc. Montreal, Canada) and was detectable by the streptavidin Donor beads. Anti-(phospho)cJun (Ser73) antibody was from UpState (Charlottesvilles, VA, #06-659). JNK3-containing lysates were generated from HepG2 cells and pre-activated by interleukin1-beta and tumor necrosis factor alpha. All reagents were stored at -20 C before using. Phosphorylated biotinylated-GST-cJun was recognized by Anti-(phospho)cJun (Ser73) antibody and this process brings acceptor and donor beads together. Therefore JNK3 phosphorylation of cJun can be measured by Alpha reading by EnVision (PerkinElmer, Boston, MA).
# The composition of kinase buffer was (in mM) 20 tris- HCl (pH 7.6) 10 MgCl2, 1 DTT, and 0.1 Na3VO4 and 0.01% Tween-20. Beads were diluted in detection buffer containing (in mM) 20 tris-HCl (pH 7.7), 20 NaCl and 80 EDTA and 0.3% BSA. The assay was performed at room temperature. All compounds were screened as titrations from 0.6 nM to 46 uM final concentration. The assay was performed in 1536-well format (white solid bottom and untreated) as follows:
# Sequence,Parameter,Value,Description
# 1,Reagent,3 uL,Biotin-GST-cJun, Anti-(phospho)cJun and pre-activated JNK3-containing lysates
# 2,Compound,23 nL,Final concentration was 0.6nM to 46uM
# 3,Time,15 minutes,Room Temperature
# 4,Reagent,1 uL,ATP final concentration 10uM
# 6,Reagent,0.5 uL,2ng/well bead mixture
# […]
# % is scaled to controls: 0 for no effect and ±100 for the full control effect.
SMILES,outcome,"activity change, negative = inhibition"
NNCCc1ccccc1,inactive,–
Cc1[nH]c(=O)c(C#N)cc1-c1ccncc1,inactive,–
NC[C@H](O)c1ccc(O)c(O)c1,inactive,–
CCOC(=O)N1CCC(=C2c3ccc(Cl)cc3CCc3cccnc32)CC1,inactive,–
COc1ccc2nc(S(=O)Cc3ncc(C)c(OC)c3C)[nH]c2c1 (configuration not stated),–,-10.3% [at 25.6 µM]
C1COC(NC(C2CC2)C2CC2)=N1,inactive,–
CN1CCN(CCCN2c3ccccc3Sc3ccc(C(F)(F)F)cc32)CC1,inactive,–
CCN(c1ccccc1)c1cc(NC)[n+](C)c(C)n1,–,-20.2%
O=c1[nH]cnc2[nH]ncc12,inactive,–
CCCC(CCC)C(=O)O,–,18.4%
CCOC(=O)C1=C[C@@]2(CC)CCCN3CCc4c(n1c1ccccc41)[C@H]32,inactive,–
Cc1oncc1C(=O)Nc1ccc(C(F)(F)F)cc1,inactive,–
CCCCNc1cc(C(=O)O)cc(S(N)(=O)=O)c1Oc1ccccc1,–,-0.869% [at 25.6 µM]
O=c1n(CCCN2CCN(c3cccc(Cl)c3)CC2)nc2ccccn12,inactive,–
CC(C)C[C@H](NC(=O)[C@@H](O)[C@H](N)Cc1ccccc1)C(=O)O,–,-11.8%
N=c1nc(N2CCCCC2)cc(N)n1O,inactive,–
Nc1nc2c(ncn2COCCO)c(=O)[nH]1,inactive,–
Clc1cccc(Cl)c1NC1=NCCN1,–,-2.44% [at 25.6 µM]
NC(=O)c1ccc(-c2nc(-c3ccc4c(c3)OCO4)c(-c3ccccn3)[nH]2)cc1,–,-34.4%

SMILES,outcome,"activity change, negative = inhibition"
N[C@@H]1CONC1=O,inactive,–
Cc1ccc2c(c1)C(=O)[C@@]1(O)CCN(c3ccccc3)C1=N2,–,2.25%
NC(N)=NC(=O)c1nc(Cl)c(N)nc1N,inactive,–
Nc1nc2ccc(OC(F)(F)F)cc2s1,–,-8.53% [at 25.6 µM]
O=NN(CCCl)C(=O)NCCCl,–,-7.25%
NS(=O)(=O)c1cc2c(cc1Cl)NC=NS2(=O)=O,inactive,–
O=C1CCc2cc(OCCCCc3nnnn3C3CCCCC3)ccc2N1,inactive,–
CNC[C@H](O)c1cccc(O)c1,–,2.99%
Cc1cnc(NC(=O)C2=C(O)c3ccccc3S(=O)(=O)N2C)s1,–,-28%
Cc1ccc(N(CC2=NCCN2)c2cccc(O)c2)cc1,inactive,–
NCCc1ccc(O)c(O)c1,–,2.69%
CC(C)(Sc1ccc(CCN(CCCCC2CCCCC2)C(=O)NC2CCCCC2)cc1)C(=O)O,inactive,–
CC(=O)Oc1ccccc1C(=O)O,inactive,–
NC(=O)c1cnccn1,inactive,–
Cn1cnc([N+](=O)[O-])c1Sc1ncnc2nc[nH]c12,inactive,–
Nc1ccc(S(=O)(=O)Nc2ccnn2-c2ccccc2)cc1,inactive,–
N#Cc1ccc(C(c2ccc(C#N)cc2)n2cncn2)cc1,–,-0.854% [at 25.6 µM]
CCC(C)(C)C(=O)O[C@H]1C[C@@H](C)C=C2C=C[C@H](C)[C@H](CC[C@@H]3C[C@@H](O)CC(=O)O3)[C@H]21,–,-8.9%
